# Laboratory results: PubChem BioAssay
# Calls of active or inactive are those of the source. Unless noted, the rule behind the calls is not given here.
# Experiments:
# [1] = HepG2 liver cancer cell viability effects, profiling panel, resazurin fluorescence, 24 h, PK04 Diversity Set (AID 1172); conditions: higher = more signal
# [2] = basal S. cerevisiae growth modulation, no modifier, primary screen, OD600, strain BY4716, 24 h, basal condition (AID 1173); conditions: OD600, 24 h, higher = more signal, called active from +8 up or from −8 down
# [3] = MM1S myeloma cell viability, profiling panel, resazurin fluorescence, basal, 24 h, PK04 Diversity Set (AID 1174); conditions: higher = more signal, called active from +8 up or from −8 down;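 note: MM1S multiple myeloma cell line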
# [4] = target: Dihydroorotate dehydrogenase (quinone), mitochondrial (Plasmodium falciparum (isolate 3D7)) (UniProt Q08210); assay: PfDHODH enzyme inhibitors, primary screen, biochemical, C-terminal His tag, absorbance 600 nm (AID 1175); conditions: DCIP absorbance 600 nm, higher = more signal, called active from +8 up or from −8 down;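 note: recombinant parasite enzyme with a five histidine tag at its C terminus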
# Dihydroorotate dehydrogenase (quinone), mitochondrial (Plasmodium falciparum (isolate 3D7)), sequence (Q08210 whole entry, looked up): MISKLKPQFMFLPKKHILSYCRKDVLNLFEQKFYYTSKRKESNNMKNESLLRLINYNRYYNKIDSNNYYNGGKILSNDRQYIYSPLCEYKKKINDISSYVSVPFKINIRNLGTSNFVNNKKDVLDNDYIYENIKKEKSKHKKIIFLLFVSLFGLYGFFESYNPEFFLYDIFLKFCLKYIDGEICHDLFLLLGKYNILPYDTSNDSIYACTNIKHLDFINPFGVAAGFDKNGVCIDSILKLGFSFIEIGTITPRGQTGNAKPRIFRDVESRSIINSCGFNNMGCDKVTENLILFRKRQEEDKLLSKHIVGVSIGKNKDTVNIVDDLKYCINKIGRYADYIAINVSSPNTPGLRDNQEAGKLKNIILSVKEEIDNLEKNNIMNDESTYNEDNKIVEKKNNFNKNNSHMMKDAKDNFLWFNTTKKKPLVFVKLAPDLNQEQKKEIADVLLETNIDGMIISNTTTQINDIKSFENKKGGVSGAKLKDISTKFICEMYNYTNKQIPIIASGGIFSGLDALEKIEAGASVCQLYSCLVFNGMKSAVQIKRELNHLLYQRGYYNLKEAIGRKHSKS
# [5] = P. aeruginosa biofilm formation inhibitors, primary screen, strain PAO1, LB-PBS medium, absorbance 600 nm (AID 1176); conditions: P. aeruginosa PAO1 growth/biofilm, A600, 12 h; higher = more signal
# [6] = S. cerevisiae RM11-1a growth modifiers, primary screen, strain RM11-1a, OD600, basal, 24 h (AID 1177); conditions: OD600, 24 h, higher = more signal, called active from +8 up or from −8 down;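 note: cultures grown under basal conditions with no added stressor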
# [7] = E. coli acrAB mutant growth effects, primary screen, E. coli filamentation inducers, strain DRC39, OD650, 24 h (AID 1178); conditions: higher = more signal, called active from +8 up or from −8 down;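 note: growth measured as culture turbidity by optical density at 650 nm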
# [8] = E. coli acrAB mutant growth effects, primary screen, E. coli filamentation inducers, strain DRC39, OD650, 48 h (AID 1179);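 note: screen aims at cell division blockers that make cells filament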; conditions: E. coli DRC39 delta-acrAB growth, higher = more signal, called active from +8 up or from −8 down
# [9] = RPMI8226 myeloma cell viability, profiling panel, resazurin fluorescence, basal, 24 h, PK04 Diversity Set (AID 1180); conditions: higher = more signal;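 note: RPMI8826 multiple myeloma cell line at 5000 cells per well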
# [10] = target: E3 ubiquitin-protein ligase XIAP (Homo sapiens) (UniProt P98170); assay: XIAP binders, primary screen, biophysical, small-molecule microarray, fluorescence 635 nm (AID 1181); conditions: small-molecule microarray binding, higher = more signal;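 note: score merges 667 nm emission and signal to noise over triplicate slides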
# E3 ubiquitin-protein ligase XIAP (Homo sapiens), sequence (P98170 whole entry, looked up): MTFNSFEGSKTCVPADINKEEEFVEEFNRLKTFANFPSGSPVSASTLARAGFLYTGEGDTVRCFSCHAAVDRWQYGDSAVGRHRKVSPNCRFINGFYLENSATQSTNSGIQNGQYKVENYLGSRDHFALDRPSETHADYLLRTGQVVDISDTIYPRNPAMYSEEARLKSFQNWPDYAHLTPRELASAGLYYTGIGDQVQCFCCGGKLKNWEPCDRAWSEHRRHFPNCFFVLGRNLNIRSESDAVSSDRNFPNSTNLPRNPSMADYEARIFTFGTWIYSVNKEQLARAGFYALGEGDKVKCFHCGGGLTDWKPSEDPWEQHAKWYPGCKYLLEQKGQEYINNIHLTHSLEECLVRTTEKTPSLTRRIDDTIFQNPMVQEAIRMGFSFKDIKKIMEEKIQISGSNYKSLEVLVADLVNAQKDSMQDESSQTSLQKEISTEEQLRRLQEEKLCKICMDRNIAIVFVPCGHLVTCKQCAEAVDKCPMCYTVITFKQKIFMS
# [11] = system: XIP peptide (Xip251-270) binding; assay: small-molecule binders of XIP peptide, primary screen, biochemical, small-molecule microarray, fluorescence 635/667 nm, 0.1 µg/mL protein (AID 1182); conditions: fluorescent protein binding, 635 nm, higher = more signal, called active from +8 up or from −8 down
# XIP peptide (Xip251-270) = assay: small-molecule binders of XIP peptide, primary screen, biochemical, small-molecule microarray, fluorescence 635/667 nm, 0.5 µg/mL protein (AID 1183); conditions: small-molecule microarray binding, fluorescence 635 nm; higher = more signal
# [12] = Plasmodium falciparum growth inhibition, primary screen, strain 3D7, DAPI fluorescence, 100 nL (AID 1184);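 note: parasites grown inside human red blood cells in medium with human serum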; conditions: P. falciparum 3D7 growth, 3 d, higher = more signal
# [13] = target: Homeobox protein Hox-A13 (Mus musculus) (UniProt Q62424); assay: inhibitors of HoxA13-DNA binding, primary screen, biochemical, fluorescence polarization, labeled oligonucleotide (AID 1185); conditions: 15 min, higher = more signal, called active from +8 up or from −8 down
# Homeobox protein Hox-A13 (Mus musculus), sequence (Q62424 whole entry, looked up): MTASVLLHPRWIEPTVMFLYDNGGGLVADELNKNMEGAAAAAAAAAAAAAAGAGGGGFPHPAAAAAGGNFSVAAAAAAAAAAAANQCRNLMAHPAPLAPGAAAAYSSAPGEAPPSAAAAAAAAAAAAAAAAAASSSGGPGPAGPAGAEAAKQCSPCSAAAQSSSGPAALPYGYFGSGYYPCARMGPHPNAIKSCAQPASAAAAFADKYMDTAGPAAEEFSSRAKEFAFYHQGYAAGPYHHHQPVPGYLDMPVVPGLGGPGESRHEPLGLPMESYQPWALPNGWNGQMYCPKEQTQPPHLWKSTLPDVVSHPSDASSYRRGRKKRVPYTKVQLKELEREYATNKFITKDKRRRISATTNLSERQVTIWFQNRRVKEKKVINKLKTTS
# [14] = inhibitors of hydroxyurea-induced Chk1 phosphorylation, primary screen, imaging, HeLa, phospho-Chk1 antibody, percent positive cells (AID 1186); conditions: hydroxyurea-induced phospho-Chk1 immunofluorescence imaging, higher = more signal
# [15] = inhibitors of hydroxyurea-induced Chk1 phosphorylation, primary screen, imaging, HeLa, phospho-Chk1 nuclear intensity (AID 1187); conditions: hydroxyurea-induced phospho-Chk1 immunofluorescence imaging, higher = more signal
Structure (SMILES),z-score [1],z-score [2],z-score [3],composite z-score [4],z-score [5],z-score [6],z-score [7],z-score [8],z-score [9],composite z-score [10],composite z-score [11],composite z-score (XIP peptide (Xip251-270)),z-score [12],z-score [13],z-score [14],z-score [15]
C=CC1c2cc(O)c(OC)cc2CCN1Cc1cccc(OC(F)(F)F)c1 (centres undefined),0.125,-16.7 (active),-4.17 (inactive),-5.06 (inactive),0.0898 (inactive),-13.7 (active),1.2 (inactive),0.738 (inactive),-2.3,0.0304,1.81 (inactive),0.918,-1.8,-4.91 (inactive),0.08 (inactive),0.362 (inactive)
O=C1C2C=CC(C(O)C=Cc3ccc([N+](=O)[O-])cc3)N(Nc3ccccc3F)C2C(=O)N1c1ccccc1 (centres undefined),-0.964,2.18 (inactive),-0.747 (inactive),1.06 (inactive),1.58 (inactive),1.6 (inactive),-0.388 (inactive),-0.138 (inactive),-0.381,0.0101,0.308 (inactive),0.774,-0.448,-4.79 (inactive),-0.668 (inactive),-1.16 (inactive)
[N-]=[N+]=Nc1ccccc1C[C@]1(C(=O)NCC(O)CO)N=C(c2ccc(OCCCO)cc2)O[C@H]1c1ccccc1 (some centres undefined),-0.577,-1.23 (inactive),-0.62 (inactive),0.986 (inactive),1.13 (inactive),2 (inactive),-0.283 (inactive),-0.949 (inactive),-1,-0.0525,0.474 (inactive),0.511,-1.9,-5.96 (inactive),0.178 (inactive),-0.365 (inactive)
COc1ccc([C@H]2C[C@H]3C(I)=C[C@@H]2C(=O)[C@]32CO2)cc1,0.91,-9.78 (active),-0.306 (inactive),-0.174 (inactive),0.167 (inactive),-1.14 (inactive),1.73 (inactive),0.344 (inactive),0.867,0.288,-0.344 (inactive),0.68,0.456,-1.41 (inactive),0.125 (inactive),-0.217 (inactive)
C=CCC(OC(C)=O)[C@@H]1[C@@H](N(Cc2cc3ccccc3o2)C(=O)Cc2ccc(OC)cc2)c2cc(OCCCO)ccc2N1C(=O)c1ccc2ccccc2c1 (some centres undefined),-1.5,-0.256 (inactive),-0.0928 (inactive),0.164 (inactive),-0.227 (inactive),-0.226 (inactive),-0.629 (inactive),-1.05 (inactive),-0.516,0.0374,0.0999 (inactive),0.167,-2.47,-1.6 (inactive),0.556 (inactive),0.877 (inactive)
COC(=O)[C@@]1(Cc2ccc(OC)cc2)[C@H]2c3cc(C(=O)N4CCCC4)n(CCc4ccc(O)c(O)c4)c3C[C@H]2CN1C(=O)c1ccccc1,-1.37,1.04 (inactive),-1.79 (inactive),-0.487 (inactive),2.16 (inactive),0.397 (inactive),-0.215 (inactive),-0.163 (inactive),-1.33,0.0517,1.75 (inactive),0.83,-1.62,-6.01 (inactive),0.264 (inactive),0.379 (inactive)
C=C(CCCC)/C(=C/C[C@@H](OC(C)=O)c1ccccc1OCCO)c1cc(C(=O)OC)ccc1OC,0.937,-0.746 (inactive),-0.909 (inactive),-0.04 (inactive),0.367 (inactive),0.724 (inactive),1.5 (inactive),1.04 (inactive),0.627,-0.02,-0.0324 (inactive),0.906,-2.51,-4.39 (inactive),-0.402 (inactive),0.114 (inactive)
COC(=O)[C@@]1(Cc2ccc(F)cc2)[C@H]2c3cc(C(=O)N(C)C)n(Cc4ccc(C)o4)c3C[C@H]2CN1C(=O)c1ccccc1,-0.0869,0.241 (inactive),0.003 (inactive),-0.631 (inactive),0.467 (inactive),-0.0282 (inactive),-0.359 (inactive),-0.192 (inactive),-0.0803,1.87,1.66 (inactive),0.665,-1.44,-2.94 (inactive),0.262 (inactive),-0.0286 (inactive)
O=C1NC(=O)C2C1C=CC(C(O)c1ccc(-c3ccccc3)s1)N2Nc1ccc(Cl)cc1Cl (centres undefined),-3.58,-1.99 (inactive),-1.69 (inactive),0.0414 (inactive),2.64 (inactive),0.856 (inactive),0.457 (inactive),-1.2 (inactive),-1.75,0.849,-0.142 (inactive),0.701,-0.0328,-3.64 (inactive),0.197 (inactive),0.136 (inactive)
